Data taken from publication PMC5540273 (PLoS ONE, 2017).

Key:
Conditions in all cases: concentration: 1 μM,replicates: in singlicate; n = 1
[1] = system: RIOK1
[2] = system: RIOK2
[3] = system: RIOK3
[4] = system: RIPK1
[5] = system: RIPK2
[6] = system: RIPK4
[7] = system: RIPK5
[8] = system: ROCK1
[9] = system: ROCK2
[10] = system: ROS1
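Also: KINOMEscan kinase panel screen.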

| Compound | %Inh [1] [%] | %Inh [2] [%] | %Inh [3] [%] | %Inh [4] [%] | %Inh [5] [%] | %Inh [6] [%] | %Inh [7] [%] | %Inh [8] [%] | %Inh [9] [%] | %Inh [10] [%] |
| --- | --- | --- | --- | --- | --- | --- | --- | --- | --- | --- |
| COC(=O)Nc1nc2cc(Oc3ccc(NC(=O)Nc4cc(C(F)(F)F)ccc4Cl)cc3)ccc2[nH]1.Cl [GW697465] | 0 | 2 | 0 | 41 | 43 | 1 | 0 | 26 | 24 | 42 |
| Cn1ccc2ncnc(Oc3ccc(NC(=O)Nc4cccc(C(F)(F)F)c4)c(Cl)c3)c21 | 6 | 2 | 41 | 6 | 43 | 0 | 11 | 0 | 26 | 12 |
| CCn1c(-c2nonc2N)nc2cncc(Br)c21 [SB-738004] | 19 | 3 | 17 | 27 | 11 | 58 | 1 | 99.7 | 99.6 | 7 |
| CCN1CCN(CCCC(=O)Nc2n[nH]c3nc(-c4ccc(O)cc4)c(Br)cc23)CC1 [SB-731579] | 39 | 0 | 9 | 0 | 0 | 27 | 0 | 10 | 0 | 8 |
| Cn1ccc2ncnc(Oc3ccc(NC(=O)Nc4ccnc(C(F)(F)F)c4)c(Cl)c3)c21 | 0 | 19 | 6 | 0 | 0 | 0 | 0 | 17 | 0 | 0 |
| OCCn1cc(-c2cnc3nnn(Cc4ccc5ncccc5c4)c3n2)cn1 | 0 | 0 | 19 | 0 | 0 | 0 | 0 | 0 | 0 | 0 |
| CCOC(=O)N1CCC(n2cnc(-c3ccc(F)cc3)c2-c2ccnc(N)n2)CC1 [SB-219952] | 51 | 24 | 35 | 18 | 34 | 64 | 5 | 45 | 12 | 15 |
| Cc1ccn2nc(-c3ccc(F)cc3)c(-c3ccncc3)c2c1.Cl [GW457859] | 23 | 0 | 23 | 1 | 41 | 6 | 0 | 12 | 20 | 0 |
